In PubChem BioAssay (EPA / NIEHS):
The source made the active and inactive calls. The calls were made as follows: active = hit-call score of the fitted dose curve at least 0.9, where 1 is the maximum; inactive = score below 0.9.

Columns and labels:
Settings in all cases: primary human HUVEC with PBMC; actives raise or lower the signal
[1] = read-out: Macrophage colony-stimulating factor (MCSF), CSF1 (gene 1435); assay: BSK_LPS_MCSF: BioMAP Diversity Plus: LPS Assay for Macrophage colony-stimulating factor (MCSF) Biomarker Activity (AID 2283083)
Procedure, shortened: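 Compound is added to a human vascular primary co-culture of umbilical vein endothelium and blood mononuclear cells. After 24 h, M-CSF is quantified by ELISA. Signal changes are fitted in both directions against DMSO.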

[2] = read-out: Tissue Factor, F3 (gene 2152); assay: BSK_LPS_TissueFactor: BioMAP Diversity Plus: LPS Assay for Tissue Factor Biomarker Activity (AID 2283084)
Procedure, shortened: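 In this co-culture system of umbilical vein endothelium with PBMC, stimulated with LPS, cell-surface CD142 is detected by ELISA at 24 h. Endpoint values derive from bidirectional fitting, DMSO serving as baseline.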

[3] = read-out: Tumor necrosis factor (Homo sapiens) (UniProt P01375); assay: BSK_LPS_TNFa: BioMAP Diversity Plus: LPS Assay for Tumour Necrosis Factor alpha (TNFa) Biomarker Activity (AID 2283085);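 as to AC50: TNFa protein level quantified by ELISA in the co-culture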
Procedure, shortened: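 TNFa was quantified by ELISA in LPS-activated co-cultures of human endothelial cells and PBMC, 24 h post-dosing. Both increases and decreases versus DMSO were fitted.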

[4] = read-out: Vascular cell adhesion molecule 1 (VCAM1), VCAM1 (gene 7412); assay: BSK_LPS_VCAM1: BioMAP Diversity Plus: LPS Assay for Vascular cell adhesion molecule 1 (VCAM1) Biomarker Activity (AID 2283086)
Procedure, shortened: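 VCAM-1 quantified by ELISA in an LPS-activated co-culture of human endothelial cells and peripheral blood mononuclear cells, read 24 h post-treatment. Fitted in both directions versus DMSO; parallel SRB staining flags overt cytotoxicity.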

CD38, CD38 (gene 952) = assay: BSK_SAg_CD38: BioMAP Diversity Plus: SAg Assay for CD38 Biomarker Activity (AID 2283087)
Procedure, shortened: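 CD38 quantified by ELISA (fluorescence) in a superantigen-activated endothelial cell–PBMC co-culture at 24 h post-dose. Activity fitted in both directions relative to DMSO; parallel SRB and Alamar Blue cytotoxicity read-outs.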

CD69, CD69 (gene 969) = assay: BSK_SAg_CD69: BioMAP Diversity Plus: SAg Assay for CD69 Biomarker Activity (AID 2283089);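 as to AC50: cell surface CD69 protein quantified by ELISA with fluorescence detection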
Procedure, shortened: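 Values derive from bidirectional fitting relative to DMSO vehicle. Cells: umbilical vein endothelium plus peripheral blood mononuclear cells, treated 24 h before fluorescent ELISA for CD69.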

[5] = read-out: Monocyte Chemoattractant Protein-1 (MCP1), CCL2 (gene 6347); assay: BSK_SAg_MCP1: BioMAP Diversity Plus: SAg Assay for Monocyte Chemoattractant Protein-1 (MCP1) Biomarker Activity (AID 2283090)
Procedure, shortened: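 Values derive from bidirectional fitting of ELISA-measured MCP1 against DMSO controls. Readings were taken 24 h after dosing human vascular endothelial cells co-cultured with peripheral blood mononuclear cells under superantigen stimulation.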

[6] = read-out: E-selectin (Homo sapiens) (UniProt P16581); assay: BSK_SAg_Eselectin: BioMAP Diversity Plus: SAg Assay for Eselectin Biomarker Activity (AID 2283091)
Procedure, shortened: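 Primary human endothelial cells and peripheral blood mononuclear cells were co-cultured and exposed to chemical for 24 hours. E-selectin levels were then quantified by ELISA, with bidirectional curve fitting normalised to DMSO controls.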

[7] = read-out: Monokine induced gamma interferon (MIG), CXCL9 (gene 4283); assay: BSK_SAg_MIG: BioMAP Diversity Plus: SAg Assay for Monokine induced gamma interferon (MIG) Biomarker Activity (AID 2283092)
Procedure, shortened: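 Values reflect bidirectional fitting of ELISA-measured MIG against DMSO vehicle, taken 24 h after dosing of a co-culture of human umbilical vein endothelial cells and peripheral blood mononuclear cells.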

CD40, CD40 (gene 958) = assay: BSK_SAg_CD40: BioMAP Diversity Plus: SAg Assay for CD40 Biomarker Activity (AID 2283088)
Procedure, shortened: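 Fluorescence ELISA read-out of CD40 from umbilical vein endothelium plus peripheral blood mononuclear cells, sampled 24 h after dosing. Values come from bidirectional curve fitting with DMSO as baseline.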

Measured: AC50

E-selectin (Homo sapiens), sequence (P16581 whole entry, looked up): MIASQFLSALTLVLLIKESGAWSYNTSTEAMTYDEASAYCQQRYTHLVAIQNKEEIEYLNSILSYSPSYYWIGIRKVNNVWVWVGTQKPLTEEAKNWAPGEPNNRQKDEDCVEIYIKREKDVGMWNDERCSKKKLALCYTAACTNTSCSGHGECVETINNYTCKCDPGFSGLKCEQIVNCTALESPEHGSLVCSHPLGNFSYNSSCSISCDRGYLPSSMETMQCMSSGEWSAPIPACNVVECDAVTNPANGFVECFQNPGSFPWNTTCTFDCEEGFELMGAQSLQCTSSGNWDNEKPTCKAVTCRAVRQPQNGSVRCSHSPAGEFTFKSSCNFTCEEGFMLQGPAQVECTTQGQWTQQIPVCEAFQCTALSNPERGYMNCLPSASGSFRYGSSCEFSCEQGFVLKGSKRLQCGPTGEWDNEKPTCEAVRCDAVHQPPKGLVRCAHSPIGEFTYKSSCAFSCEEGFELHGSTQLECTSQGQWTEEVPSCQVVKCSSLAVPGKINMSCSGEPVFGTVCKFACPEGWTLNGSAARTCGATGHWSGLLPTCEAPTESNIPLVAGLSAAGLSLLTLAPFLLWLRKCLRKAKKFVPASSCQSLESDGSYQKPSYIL
Tumor necrosis factor (Homo sapiens), sequence (P01375 whole entry, looked up): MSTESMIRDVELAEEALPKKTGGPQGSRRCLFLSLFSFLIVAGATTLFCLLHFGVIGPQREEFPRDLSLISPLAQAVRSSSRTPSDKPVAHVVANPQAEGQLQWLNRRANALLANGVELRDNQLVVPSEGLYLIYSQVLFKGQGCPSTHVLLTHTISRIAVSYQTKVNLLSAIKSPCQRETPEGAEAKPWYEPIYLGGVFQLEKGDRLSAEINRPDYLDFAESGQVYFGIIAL

COc1ccc(-n2nc(C(F)F)cc2-c2ccc(S(C)=O)cc2)cc1 (stereo not given)
active: [3] 2.57 µM | CD69, CD69 (gene 969) 2.28 µM | [5] 1.13 µM | [6] 1.21 µM
not listed: CD40, CD40 (gene 958)
inactive: all other assays above

CC(O)CN(CCN(CC(C)O)CC(C)O)CC(C)O (stereo not given)
not listed: CD40, CD40 (gene 958)
inactive: all other assays above

O=C(OC[C@H]1O[C@@H](OC(=O)c2cc(O)c(O)c(OC(=O)c3cc(O)c(O)c(O)c3)c2)[C@H](OC(=O)c2cc(O)c(O)c(OC(=O)c3cc(O)c(O)c(O)c3)c2)[C@@H](OC(=O)c2cc(O)c(O)c(OC(=O)c3cc(O)c(O)c(O)c3)c2)[C@@H]1OC(=O)c1cc(O)c(O)c(OC(=O)c2cc(O)c(O)c(O)c2)c1)c1cc(O)c(O)c(OC(=O)c2cc(O)c(O)c(O)c2)c1
inactive: [1] | [3] | [7]
active: [4] 6.1 µM | CD38, CD38 (gene 952) 9.88 µM | CD40, CD40 (gene 958) 8.21 µM | CD69, CD69 (gene 969) 6.1 µM | [5] 6.1 µM | [6] 6.1 µM

O=C(O)CCN(C1(C(=O)NO)CCCC1)S(=O)(=O)c1ccc(Oc2ccc(F)cc2)cc1
not listed: CD40, CD40 (gene 958)
inactive: all other assays above

CCOC(=O)c1ccc(C2CCC(NC[C@H](O)COc3ccc(O)c(NS(C)(=O)=O)c3)CC2)cc1 (stereo not given in full)
inactive: [2] | [3] | [6] | [7]
active: [1] 18.7 µM | [4] 28.1 µM | CD38, CD38 (gene 952) 32.4 µM | CD69, CD69 (gene 969) 29.8 µM | [5] 11.6 µM

CN(C)c1ccc(N=NS(=O)(=O)O)cc1
active: [2] 5.8 µM | [4] 10.4 µM
not listed: CD40, CD40 (gene 958)
inactive: all other assays above

O=C(O)c1cc(N=Nc2ccc(S(=O)(=O)Nc3ccccn3)cc2)ccc1O
not listed: CD40, CD40 (gene 958)
inactive: all other assays above

CCn1nc(Cc2ccccc2)cc1C1CCN(C[C@H]2C[C@H](N(C)[C@@H](C(=O)O)C(C)C)C[C@@H]2c2cccc(F)c2)CC1
not listed: CD40, CD40 (gene 958)
inactive: all other assays above

Nc1cccc(N)c1
not listed: CD40, CD40 (gene 958)
inactive: all other assays above

CC1(C)C(=O)N(Br)C(=O)N1Br
not listed: CD40, CD40 (gene 958)
inactive: all other assays above

CC(C)=CCC/C(C)=C\CO
not listed: [4]
inactive: all other assays above

CCC(C)(C)C(=O)O[C@H]1C[C@@H](C)C=C2C=C[C@H](C)[C@H](CC[C@@H]3C[C@@H](O)CC(=O)O3)[C@H]21
active: [1] 35 µM | [3] 0.363 µM | [4] 25.4 µM | CD38, CD38 (gene 952) 24.9 µM | [5] 20 µM | [6] 0.149 µM
inactive: [2] | [7]

CC(C)CCO
not listed: CD40, CD40 (gene 958)
inactive: all other assays above

CCCN(C1CCN(C(=O)C2CCNCC2)CC1)[C@@H]1CCc2ccc(OC)cc2C1
not listed: CD40, CD40 (gene 958)
inactive: all other assays above
